Reference: PubChem BioAssay (NCI)
Compounds without any hit were thinned out: in the full panel of roughly 83,000, 20% have a hit.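 Method: cells in 96-well plates; compound added at one concentration; 48 h incubation; percent growth measured; values under 10 scored active.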 Activity calls are given as the source filed them.

Legend:
Test in all cases: NCI-60 one-dose screen, 48 h (100 = growth as untreated, 0 = no growth, -100 = all killed)
Details in all cases: 10 µM unless noted
DU-145 prostate = tested on: DU-145 prostate
K-562 leukemia = tested on: K-562 leukemia
MALME-3M melanoma = tested on: MALME-3M melanoma
MDA-MB-231 breast = tested on: MDA-MB-231 breast
RXF 393 renal = tested on: RXF 393 renal
SF-268 CNS = tested on: SF-268 CNS
SF-295 CNS = tested on: SF-295 CNS
SF-539 CNS = tested on: SF-539 CNS
UACC-257 melanoma = tested on: UACC-257 melanoma
M14 melanoma = tested on: M14 melanoma

Measured: growth

CC(C)N1C(=O)S/C(=C2/SC(=O)N(C(C)C)C2=O)C1=O
inactive: DU-145 prostate 91.8% | K-562 leukemia 94.4% | MALME-3M melanoma 90.4% | MDA-MB-231 breast 76.2% | RXF 393 renal 99.2% | SF-268 CNS 94.8% | SF-295 CNS 101% | SF-539 CNS 86.4% | UACC-257 melanoma 99% | M14 melanoma 93%

C=C1C(=O)O[C@H]2[C@H]1CC/C(COC(=O)NCc1c[nH]c3ccc(Cl)cc13)=C\CC[C@@]1(C)O[C@@H]21
active: DU-145 prostate -72.2% | K-562 leukemia 0.207% | MALME-3M melanoma -57.1% | MDA-MB-231 breast -70.4% | RXF 393 renal -92.5% | SF-268 CNS -3.81% | SF-539 CNS -54.9% | M14 melanoma -53.2%
inactive: SF-295 CNS 63.8% | UACC-257 melanoma 19.4%

CC(=O)c1ccc(NS(=O)(=O)c2cccc(C(=O)Nc3ccc(Br)cc3)c2)cc1
inactive: DU-145 prostate 94.6% [25 µM] | K-562 leukemia 44.4% [25 µM] | MALME-3M melanoma 56.2% [25 µM] | MDA-MB-231 breast 94.1% [25 µM] | RXF 393 renal 61.7% [25 µM] | SF-268 CNS 60.8% [25 µM] | SF-295 CNS 23.8% [25 µM] | SF-539 CNS 66.5% [25 µM] | UACC-257 melanoma 44.6% [25 µM] | M14 melanoma 63.9% [25 µM]

COc1cc(/C=N/O)nc(-c2ccccn2)c1
inactive: DU-145 prostate 24.7% | K-562 leukemia 11.6% | MDA-MB-231 breast 26.5% | RXF 393 renal 21.2% | SF-295 CNS 14.8%
active: MALME-3M melanoma 6.48% | SF-268 CNS 6.74% | SF-539 CNS 4.89% | UACC-257 melanoma 5.15% | M14 melanoma 6.86%

CCCCNC(=O)Oc1ccc(/C(=C(\C)c2ccccc2)c2ccc(OCCN3CCCCC3)cc2)cc1
active: K-562 leukemia 5.45% | UACC-257 melanoma -24.1% | M14 melanoma -15.6%
inactive: DU-145 prostate 82.3% | MALME-3M melanoma 44.6% | MDA-MB-231 breast 73% | RXF 393 renal 53.2% | SF-268 CNS 67.7% | SF-295 CNS 42.6% | SF-539 CNS 31%

CCC(=O)Oc1ccc(/C(=C(\C)c2ccccc2)c2ccc(OCCN3CCCCC3)cc2)cc1
inactive: DU-145 prostate 91.5% | K-562 leukemia 17.1% | MALME-3M melanoma 79% | MDA-MB-231 breast 91.1% | RXF 393 renal 73.9% | SF-268 CNS 80.3% | SF-295 CNS 86.5% | SF-539 CNS 62.2% | UACC-257 melanoma 72.1% | M14 melanoma 72.3%

C=C1C(=O)O[C@H]2[C@H]1CC/C(COC(=O)NCc1c[nH]c3ccc(Br)cc13)=C\CC[C@@]1(C)O[C@@H]21
inactive: SF-295 CNS 60.9%
active: DU-145 prostate -88.6% | K-562 leukemia 0.98% | MALME-3M melanoma -45.4% | MDA-MB-231 breast -52.7% | RXF 393 renal -87.7% | SF-268 CNS 3.85% | SF-539 CNS -36.9% | UACC-257 melanoma -39.6% | M14 melanoma -40.8%

Nc1n[nH]c2cccc(C#Cc3cccc(C(=O)Nc4cccc(C(F)(F)F)c4)c3)c12
inactive: DU-145 prostate 74.9% | MALME-3M melanoma 10.4% | MDA-MB-231 breast 53.6% | RXF 393 renal 65.9% | SF-268 CNS 56.4% | SF-295 CNS 81.6% | SF-539 CNS 39% | UACC-257 melanoma 73.2% | M14 melanoma 39.2%
active: K-562 leukemia 8.36%

CCC(CC)NCC(C)(C)O
inactive: DU-145 prostate 106% | K-562 leukemia 102% | MALME-3M melanoma 113% | MDA-MB-231 breast 102% | RXF 393 renal 117% | SF-268 CNS 109% | SF-295 CNS 103% | SF-539 CNS 111% | UACC-257 melanoma 106% | M14 melanoma 97%

COc1ccccc1/C=C1\Oc2cc(OCCN3CCCC3)ccc2C1=O
active: K-562 leukemia -5.04%
inactive: DU-145 prostate 89.2% | MALME-3M melanoma 104% | MDA-MB-231 breast 81.8% | RXF 393 renal 71.5% | SF-268 CNS 91.3% | SF-295 CNS 95.4% | SF-539 CNS 85.9% | UACC-257 melanoma 95% | M14 melanoma 77.2%

CNC(=O)c1cccc(Cn2nc(C)c(NC(=O)c3ccc(COc4ccc(C(F)(F)F)cc4C)cc3)c2C)c1
active: UACC-257 melanoma 8.63%
inactive: DU-145 prostate 58.9% | K-562 leukemia 23.3% | MALME-3M melanoma 77.5% | MDA-MB-231 breast 79.4% | RXF 393 renal 70.4% | SF-268 CNS 61.9% | SF-295 CNS 27.9% | SF-539 CNS 71.7% | M14 melanoma 41.6%

COc1cc2c(=O)n(CCN(C)C)c3c4cc5c(cc4ccc3c2cc1OC)OCO5
active: DU-145 prostate 3.59% | MALME-3M melanoma -63.6% | MDA-MB-231 breast -21.6% | RXF 393 renal -84.6% | SF-268 CNS 0.0226% | SF-295 CNS 3.79% | SF-539 CNS -39.9% | UACC-257 melanoma -33.4% | M14 melanoma -56.7%
inactive: K-562 leukemia 12.1%

COc1cc2nc(-c3ccc(Cl)cc3)cc(OCCCN3CCOCC3)c2cc1OC
active: SF-295 CNS -39% | UACC-257 melanoma 1.42% | M14 melanoma -37.9%
inactive: DU-145 prostate 43.8% | K-562 leukemia 10.3% | MALME-3M melanoma 64.9% | MDA-MB-231 breast 27.2% | RXF 393 renal 28.7% | SF-268 CNS 63.2% | SF-539 CNS 64.1%

O=C(NCCNc1nccc(-c2c(-c3cccc(F)c3)nc3sccn23)n1)c1ccc(Cl)cc1
inactive: DU-145 prostate 71% | K-562 leukemia 54.4% | MALME-3M melanoma 34.9% | MDA-MB-231 breast 65.5% | RXF 393 renal 72.9% | SF-268 CNS 67.9% | SF-295 CNS 73.8% | SF-539 CNS 90% | UACC-257 melanoma 76% | M14 melanoma 38.8%

COc1cc(/C=C\C(=O)O)ccc1OCc1ccccc1
inactive: DU-145 prostate 103% | K-562 leukemia 126% | MALME-3M melanoma 102% | MDA-MB-231 breast 93.5% | RXF 393 renal 103% | SF-268 CNS 94.8% | SF-295 CNS 101% | SF-539 CNS 99.5% | UACC-257 melanoma 91% | M14 melanoma 109%

COc1ccc(C(=O)c2cc(C)c(OC)c(C)c2)c(OC)c1NC(C)=O
inactive: K-562 leukemia 15.5% | MALME-3M melanoma 58.5% | MDA-MB-231 breast 20.9% | RXF 393 renal 10.8% | SF-268 CNS 37.9% | SF-295 CNS 13% | UACC-257 melanoma 66.1%
active: DU-145 prostate 4.21% | SF-539 CNS -13.7% | M14 melanoma -8.33%

COc1cc(F)c(/C=C/c2cc(/C=C/c3cc(OC)c(OC)cc3F)on2)cc1OC
inactive: DU-145 prostate 88.2% | K-562 leukemia 63.3% | MALME-3M melanoma 69.3% | MDA-MB-231 breast 83% | RXF 393 renal 92.8% | SF-268 CNS 86.7% | SF-295 CNS 97.7% | SF-539 CNS 98% | UACC-257 melanoma 86.3% | M14 melanoma 80.9%

N#Cc1c(NC(=O)NCc2ccccc2)sc2c1CCCCC2
inactive: K-562 leukemia 12.7% | MALME-3M melanoma 44.7% | MDA-MB-231 breast 10.7% | SF-268 CNS 41% | SF-295 CNS 19.9% | UACC-257 melanoma 61.6% | M14 melanoma 10.9%
active: DU-145 prostate 3.54% | RXF 393 renal -3.29% | SF-539 CNS -5.27%

CCN(CC)CC[n+]1cc2cc(OC)c(OC)cc2c2ccc3cc4c(cc3c21)OCO4
active: DU-145 prostate 1.33% | K-562 leukemia 2.65% | MALME-3M melanoma -2.49% | MDA-MB-231 breast -19.5% | RXF 393 renal -39.1% | SF-268 CNS -16% | SF-295 CNS -2.66% | SF-539 CNS -14.7% | M14 melanoma -54.2%
inactive: UACC-257 melanoma 18%
